FBA Mtb inh: Mtb FBA enzyme inhibitors, primary screen, biochemical, fluorescence, strain H37Rv; AID 588726, 2011; purified M. tuberculosis FBA, fluorescence read-out; Fructose-bisphosphate aldolase (Mycobacterium tuberculosis (strain ATCC 25618 / H37Rv)), …; 360,000 compounds, 2.3% hits; inhibition, % at 1 µM; in the data active = inhibition above about 27%;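 note: 0% = vehicle and 100% = reference inhibitor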
Mtb betalactam: beta-lactam sensitization of Mtb H37Rv, H37Rv | M. tuberculosis H37Rv growth with meropenem, percent inhibition | inhibition, % at 25 µM | 330,000 compounds, 0.27% hits; call rule not given here;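 note: growth measured after seven days incubation then overnight dye step; 0% = bacteria only wells and 100% = bacteria with antibiotic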
Rv3671c inh: Rv3671c serine protease inhibitors, primary screen, biochemical, fluorescence polarization, M. tuberculosis H37Rv | P9WHR9 | inhibition, % at 5.96 µM | 320,000 compounds, 0.048% hits; in the data active = inhibition above about 38%;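 note: extracellular domain of Rv3671c used as enzyme; 0% = enzyme with DMSO and 100% = no enzyme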
GDH-TPI counter: GDH-TPI coupling enzyme inhibitors, primary screen, artefact control for M. tuberculosis FBA inhibitor project, biochemical, absorbance, full deck. inhibition, % at 4.8 µM. GDH-TPI coupled enzyme counterscreen, NADH absorbance. 360,000 compounds, 1.2% hits; in the data active = inhibition above about 30%;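 note: 0% = DMSO wells and 100% = wells lacking the enzyme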
RecA splice inh: Mtb RecA intein splicing inhibitors, primary screen, biochemical, fluorescence, HTS; Protein RecA (Mycobacterium tuberculosis (strain ATCC 25618 / H37Rv)), P9WHJ3; cell-free RecA intein splicing; inhibition, % (concentration not given with the values); 290,000 compounds, 0.75% hits; AID 2221, 2009; in the data active = inhibition above about 30%;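 note: 0% = vehicle wells and 100% = reference inhibitor control wells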
UGM FP inh: M. tuberculosis UGM enzyme inhibitors, primary screen, biochemical, fluorescence polarization, single point; 320,000 compounds, 0.06% hits; inhibition, % at 10 µM; UDP-galactopyranose mutase (Mycobacterium tuberculosis (strain ATCC 25618 / H37Rv)), …; purified UGM, fluorescence polarization probe displacement; in the data active = inhibition above about 10%, passing the limit was not always enough
Numbers without * were called inactive; i = inactive; x = not tested or not shown; + = active, no number. Sampled rows, rich in hits. Any-hit rate of the full collection: about 4%.

SMILES	FBA Mtb inh	Mtb betalactam	Rv3671c inh	GDH-TPI counter	RecA splice inh	UGM FP inh
Oc1ccc(C=NC2CCCCC2)cc1	-4	-6	5	37*	1	1
CC(C)C(NC(=O)CN1C(=O)c2cccc3cccc1c23)C(C)C	2	-7	5	36*	-17	-1
COc1cccc(C(=O)Oc2ccccc2/C=C\C(=O)c2cc3ccccc3o2)c1	-1	x	x	31*	26	x
Cc1ccsc1/C=N/NC(=O)c1nnn(-c2nonc2N)c1C(C)C	2	4	-3	34*	0	-1
CCCn1c(=O)c2[nH]c(-c3ccc(S(=O)(=O)O)cc3)nc2n(CCC)c1=O	+	-2	2	9	x	3
Cc1ccc(C(=O)/C=C/Nc2ccccn2)cc1	0	-5	-2	33*	-3	3
CN(C)c1ccc(C#Cc2ccc3cc(CCO)oc(=O)c3c2)cc1	13	54	-15	4	x	1
O=C(N/N=C/c1ccc([N+](=O)[O-])cc1)c1cc(C2CC2)nc2ccccc12	-5	0	-2	33*	2	-3
O=C(Oc1ccccc1Cl)C1CCN(C(=O)c2ccc(F)cc2)CC1	0	55	-1	0	8	4
COc1ccccc1-c1n[nH]c(=S)n1Cc1ccccc1	2	-1	-3	-4	0	-1
CC(=O)Nc1cc2oc3ccccc3c2cc1[N+](=O)[O-]	-3	x	x	7	x	x
CCc1ccc(C2=NN(S(C)(=O)=O)C(c3cccs3)C2)cc1 (stereo not drawn)	1	3	-14	16	-4	0
O=C(NCc1ccco1)c1nn2c(C(F)(F)F)cc(-c3cccs3)nc2c1Br	-2	-7	-9	1	-3	-1
COCCCNC(=O)Cc1c(C)c2cc3c(cc2oc1=O)OC(C)(C)CC3	192*	-2	2	11	-5	2
COc1cc(/C=C/C2=NNC(=O)CC2)cc(OC)c1OC	8	-6	3	45*	5	1
CCOCCCn1c(=NC(C)=O)c(C(=O)OCC)cc2c(=O)n3ccccc3nc21	12	-9	1	2	i	2
CC1(C)Cc2c(C#N)c(SCCO)nc(N3CCOCC3)c2CO1	1	-5	-1	5	0	-3
CN1CCN(C(=O)CCN2C(=O)S/C(=C/c3ccc(Cl)cc3)C2=O)CC1	0	0	-3	22	5	-1
CCc1ccc(N=C2NC(=O)/C(=C/c3ccc(OCC(=O)O)c(OC)c3)S2)cc1	-1	x	x	19	2	x
COc1ccc(/C=C2\Oc3cc(OCC(=O)N4CCC[C@H]4C(=O)O)ccc3C2=O)c(OC)c1OC	-2	2	-2	38*	4	0
Cc1cc(=O)n2c3ccccc3n(CC(O)CN3CCCCC3)c2c1C#N (stereo not drawn)	20	0	-5	50*	-1	1
COC(=O)C(C)(C)c1cccnc1C#N	5	x	x	0	x	x
Cc1cc(-c2nc3cccnc3s2)ccc1NS(=O)(=O)c1ccc2c(c1)OCCO2	+	5	-84	31	-51	4
CC1(C)Cc2c(sc(/N=C/N3CCCCC3)c2C#N)C(C)(C)N1	-6	4	7	31*	-3	0
Cc1onc(-c2ccccc2)c1C(=O)NCc1ccccc1F	2	-13	-5	6	-2	1
COc1cccc(-c2coc3cc4oc(=O)c(CCC(=O)O)c(C)c4cc23)c1	3	0	-24	0	1	-1
O=C(Nc1ccc(S(=O)(=O)N2CCCC2)cc1)c1ccc([N+](=O)[O-])o1	5	100	-3	18	x	4
CC(=O)Nc1ccc(NC(=O)C(C)OC(=O)c2ccc(S(=O)(=O)N3CCCCCC3)cc2)cc1 (stereo not drawn)	4	2	-35	13	x	3

High-throughput results from PubChem BioAssay.
